Active and inactive are the calls of the source. The calls were made as follows: active = hit-call score of the fitted dose curve at least 0.9, where 1 is the maximum; inactive = score below 0.9.
How the values were obtained:
Settings in all cases: mRNA level, 48 h; actives raise or lower the signal
[1] = read-out: Cytochrome P450 3A4 (Homo sapiens) (UniProt P08684); assay: LTEA_HepaRG_CYP3A4: Life Technologies and Expression Analysis (LTEA) Assay for CYP3A4 using HepaRG (AID 2283487)
Method in brief: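 HepaRG, 48 h exposure, 8-pt CRC from 100 uM (half-log), 0.5% DMSO, duplicates; serum-free induction medium. Readout: CYP3A4 mRNA, qRT-PCR, ACTB/GAPDH/POLR2A normalization. Bidirectional fit vs DMSO.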

[2] = read-out: DNA damage-inducible transcript 3 (DDIT3), DDIT3 (gene 1649); assay: LTEA_HepaRG_DDIT3: Life Technologies and Expression Analysis (LTEA) Assay for DNA damage-inducible transcript 3 (DDIT3) using HepaRG (AID 2283488)
Method in brief: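 HepaRG cells, 48 h after plating, exposed 48 h in serum-free induction medium to 8 half-log concentrations up to 100 uM in 0.5% DMSO, in duplicate. DDIT3 mRNA measured by TaqMan qRT-PCR, normalized to ACTB, GAPDH and POLR2A. Fitted bidirectionally against DMSO.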

[3] = read-out: Pro-epidermal growth factor (Homo sapiens) (UniProt P01133); assay: LTEA_HepaRG_EGF: Life Technologies and Expression Analysis (LTEA) Assay for Epidermal growth factor (EGF) using HepaRG (AID 2283489)
Method in brief: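 EGF transcript measured by Fluidigm TaqMan qRT-PCR with three housekeeping genes for normalization, 48 h after dosing HepaRG cultures in duplicate (top 100 uM, half-log steps, 0.5% DMSO vehicle). Gain or loss relative to DMSO fitted.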

[4] = read-out: Early growth response protein 1 (EGR1) transcription factor, EGR1 (gene 1958); assay: LTEA_HepaRG_EGR1: Life Technologies and Expression Analysis (LTEA) Assay for Early growth response protein 1 (EGR1) transcription factor using HepaRG (AID 2283490)
Method in brief: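 Differentiated human HepaRG cells in serum-free induction medium were exposed in duplicate for 48 h to eight concentrations (top 100 uM, half-log steps) in 0.5% DMSO. EGR1 mRNA was quantified by qRT-PCR, normalized to ACTB, GAPDH and POLR2A, and fitted bidirectionally versus DMSO.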

[5] = read-out: Ezrin (EZR), EZR (gene 7430); assay: LTEA_HepaRG_EZR: Life Technologies and Expression Analysis (LTEA) Assay for Ezrin (EZR) using HepaRG (AID 2283491)
Method in brief: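 Read-out is EZR transcript level by qRT-PCR, normalized to three housekeeping genes and fitted bidirectionally against the DMSO control. Human HepaRG cells received test chemicals for 48 h at eight half-log concentrations up to 100 uM in 0.5% DMSO.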

[6] = read-out: Cytochrome P450 3A7 (Homo sapiens) (UniProt P24462); assay: LTEA_HepaRG_CYP3A7: Life Technologies and Expression Analysis (LTEA) Assay for CYP3A7 using HepaRG (AID 2283492)
Method in brief: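 CYP3A7 transcript measured by qRT-PCR (ACTB, GAPDH, POLR2A normalization) after 48 h chemical exposure of HepaRG cells in duplicate. Eight half-log concentrations, maximum 100 uM, 0.5% DMSO vehicle; bidirectional curve fitting against DMSO baseline.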

CYP3A5 (gene 1577) = assay: LTEA_HepaRG_CYP3A5: Life Technologies and Expression Analysis (LTEA) Assay for CYP3A5 using HepaRG (AID 2283493)
Method in brief: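 HepaRG cells, plated 48 h then in serum-free induction medium, dosed in duplicate for 48 h with eight half-log concentrations up to 100 uM in 0.5% DMSO. Gene mRNA by Fluidigm TaqMan qRT-PCR, normalized to ACTB, GAPDH, POLR2A.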

[7] = read-out: Fatty Acid-Binding Protein 1 (FABP1), FABP1 (gene 2168); assay: LTEA_HepaRG_FABP1: Life Technologies and Expression Analysis (LTEA) Assay for Fatty Acid-Binding Protein 1 (FABP1) using HepaRG (AID 2283494)
Method in brief: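 Differentiated human HepaRG cells were exposed in duplicate for 48 h in serum-free induction medium to 8-point half-log concentration series topping at 100 uM in 0.5% DMSO. FABP1 mRNA measured by TaqMan qRT-PCR, normalized to ACTB/GAPDH/POLR2A; bidirectional fit versus DMSO.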

[8] = read-out: Glutathione S-Transferase (GSTA2), GSTA2 (gene 2939); assay: LTEA_HepaRG_GSTA2: Life Technologies and Expression Analysis (LTEA) Assay for Glutathione S-Transferase (GSTA2) using HepaRG (AID 2283497)
Method in brief: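 Human HepaRG cells, plated 48 h, then exposed in serum-free induction medium for 48 h to eight half-log concentrations up to 100 uM in 0.5% DMSO, duplicate. GSTA2 mRNA by qRT-PCR, normalized to ACTB/GAPDH/POLR2A; bidirectional fit versus DMSO.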

[9] = read-out: Glutamate-cysteine ligase catalytic (GCLC), GCLC (gene 2729); assay: LTEA_HepaRG_GCLC: Life Technologies and Expression Analysis (LTEA) Assay for Glutamate-cysteine ligase catalytic (GCLC) using HepaRG (AID 2283498)
Method in brief: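 Differentiated human HepaRG cells, plated 48 h then switched to serum-free induction medium, were exposed in duplicate for 48 h to 8 half-log concentrations topping at 100 uM in 0.5% DMSO. GCLC mRNA was quantified by qRT-PCR against ACTB, GAPDH and POLR2A.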

[10] = read-out: Glutamate-cysteine ligase regulatory (GCLM), GCLM (gene 2730); assay: LTEA_HepaRG_GCLM: Life Technologies and Expression Analysis (LTEA) Assay for Glutamate-cysteine ligase regulatory (GCLM) using HepaRG (AID 2283500)
Method in brief: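 Differentiated HepaRG cells exposed 48 h in serum-free induction medium to eight half-log concentrations up to 100 uM (0.5% DMSO). GCLM mRNA by TaqMan qRT-PCR, normalized to ACTB, GAPDH and POLR2A; bidirectional fit versus DMSO.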

[11] = read-out: Glutathione S-transferase M3 (GSTM3), GSTM3 (gene 2947); assay: LTEA_HepaRG_GSTM3: Life Technologies and Expression Analysis (LTEA) Assay for Glutathione S-transferase M3 (GSTM3) using HepaRG (AID 2283501)
Method in brief: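 GSTM3 transcript levels came from Fluidigm TaqMan qRT-PCR normalized to three housekeeping genes, fitted in both directions against DMSO. HepaRG cultures received chemicals for 48 h in serum-free induction medium (0.5% DMSO), 8 half-log concentrations up to 100 uM, duplicate.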

[12] = read-out: Hypoxia-inducible factor 1-alpha (Homo sapiens) (UniProt Q16665); assay: LTEA_HepaRG_HIF1A: Life Technologies and Expression Analysis (LTEA) Assay for Hypoxia-inducible factor 1 (HIF1A) Trancription factor using HepaRG (AID 2283503)
Method in brief: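 Differentiated HepaRG cells in serum-free induction medium exposed 48 h, in duplicate, to 8-point half-log series from 100 uM in 0.5% DMSO. HIF1A mRNA measured by TaqMan qRT-PCR, normalized to ACTB/GAPDH/POLR2A, fitted bidirectionally versus DMSO.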

[13] = read-out: 3-Hydroxy-3-Methylglutaryl-CoA Synthase 2 (HMGCS2), HMGCS2 (gene 3158); assay: LTEA_HepaRG_HMGCS2: Life Technologies and Expression Analysis (LTEA) Assay for 3-Hydroxy-3-Methylglutaryl-CoA Synthase 2 (HMGCS2) using HepaRG (AID 2283504)
Method in brief: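 Readout is HMGCS2 transcript by qRT-PCR, housekeeping-normalised (ACTB/GAPDH/POLR2A) and fitted bidirectionally against 0.5% DMSO. Differentiated HepaRG cells received chemicals 48 h, duplicate wells, eight half-log concentrations topping at 100 uM.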

HGF (gene 3082) = assay: LTEA_HepaRG_HGF: Life Technologies and Expression Analysis (LTEA) Assay for Hepatocyte Growth Facto (HGF) using HepaRG (AID 2283505)
Method in brief: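 HGF transcript was quantified by TaqMan qRT-PCR against three housekeeping genes after 48 h treatment of HepaRG cells. Exposure ran in duplicate over eight half-log steps topping at 100 uM in 0.5% DMSO vehicle.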

[14] = read-out: Insulin Like Growth Factor 1 (IGF1), IGF1 (gene 3479); assay: LTEA_HepaRG_IGF1: Life Technologies and Expression Analysis (LTEA) Assay for Insulin Like Growth Factor 1 (IGF1) using HepaRG (AID 2283506)
Method in brief: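 Differentiated HepaRG cells in serum-free induction medium, exposed 48 h in duplicate to 8 half-log concentrations up to 100 uM in 0.5% DMSO. IGF1 mRNA by Fluidigm qRT-PCR, normalised to ACTB, GAPDH and POLR2A.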

[15] = read-out: growth arrest and DNA damage 45 (GADD45G), GADD45G (gene 10912); assay: LTEA_HepaRG_GADD45G: Life Technologies and Expression Analysis (LTEA) Assay for growth arrest and DNA damage 45 (GADD45G) using HepaRG (AID 2283499)
Method in brief: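 GADD45G transcript level by qRT-PCR (housekeeping-normalized: ACTB, GAPDH, POLR2A) after 48 h chemical treatment of a single HepaRG lot in serum-free induction medium; eight-point half-log series up to 100 uM in 0.5% DMSO, duplicates, up- or down-regulation scored.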

[16] = read-out: Cytochrome P450 7A1 (Homo sapiens) (UniProt P22680); assay: LTEA_HepaRG_CYP7A1: Life Technologies and Expression Analysis (LTEA) Assay for Cytochrome P450 7A1 (CYP7A1) using HepaRG (AID 2283496)
Method in brief: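 HepaRG cells plated 48 h, then switched to serum-free induction medium and exposed in duplicate for 48 h to 8-point half-log series from 100 uM in 0.5% DMSO. CYP7A1 mRNA by qRT-PCR (TaqMan), normalized to ACTB/GAPDH/POLR2A; bidirectional fit versus DMSO.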

[17] = read-out: Heat shock 70 kDa protein 1 (HSPA1A), gene 3303; assay: LTEA_HepaRG_HSPA1A: Life Technologies and Expression Analysis (LTEA) Assay for Heat shock 70 kDa protein 1 (HSPA1A) using HepaRG (AID 2283502)
Method in brief: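 Human HepaRG cells in serum-free induction medium were exposed in duplicate for 48 h to 8 half-log concentrations, highest 100 uM, in 0.5% DMSO. HSPA1A mRNA read by TaqMan qRT-PCR, normalized to ACTB, GAPDH, POLR2A, fitted bidirectionally against DMSO.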

Measured: AC50

Sequence of Hypoxia-inducible factor 1-alpha (Homo sapiens) (Q16665 whole entry, looked up): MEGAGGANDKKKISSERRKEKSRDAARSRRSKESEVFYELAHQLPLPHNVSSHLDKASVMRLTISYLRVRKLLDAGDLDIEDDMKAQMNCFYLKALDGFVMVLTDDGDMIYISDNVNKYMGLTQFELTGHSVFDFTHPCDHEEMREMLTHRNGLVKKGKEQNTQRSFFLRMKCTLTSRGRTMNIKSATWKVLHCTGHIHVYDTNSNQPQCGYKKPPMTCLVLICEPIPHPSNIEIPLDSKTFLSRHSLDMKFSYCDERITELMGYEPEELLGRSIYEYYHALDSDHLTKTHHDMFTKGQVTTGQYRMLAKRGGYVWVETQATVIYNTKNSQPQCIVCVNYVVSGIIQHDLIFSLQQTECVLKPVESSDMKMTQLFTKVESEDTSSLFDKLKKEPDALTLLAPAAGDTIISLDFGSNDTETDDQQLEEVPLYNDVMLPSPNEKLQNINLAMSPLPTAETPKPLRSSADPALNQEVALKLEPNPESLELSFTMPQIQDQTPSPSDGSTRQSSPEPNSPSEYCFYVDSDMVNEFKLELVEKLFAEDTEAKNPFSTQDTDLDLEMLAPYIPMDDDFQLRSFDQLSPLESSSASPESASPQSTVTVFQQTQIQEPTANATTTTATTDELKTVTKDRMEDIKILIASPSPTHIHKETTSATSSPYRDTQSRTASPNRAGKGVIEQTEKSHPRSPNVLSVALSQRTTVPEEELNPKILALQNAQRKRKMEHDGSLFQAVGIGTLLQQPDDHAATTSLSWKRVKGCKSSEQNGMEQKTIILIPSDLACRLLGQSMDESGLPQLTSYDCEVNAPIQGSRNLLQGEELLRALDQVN
Sequence of Cytochrome P450 3A4 (Homo sapiens) (P08684 whole entry, looked up): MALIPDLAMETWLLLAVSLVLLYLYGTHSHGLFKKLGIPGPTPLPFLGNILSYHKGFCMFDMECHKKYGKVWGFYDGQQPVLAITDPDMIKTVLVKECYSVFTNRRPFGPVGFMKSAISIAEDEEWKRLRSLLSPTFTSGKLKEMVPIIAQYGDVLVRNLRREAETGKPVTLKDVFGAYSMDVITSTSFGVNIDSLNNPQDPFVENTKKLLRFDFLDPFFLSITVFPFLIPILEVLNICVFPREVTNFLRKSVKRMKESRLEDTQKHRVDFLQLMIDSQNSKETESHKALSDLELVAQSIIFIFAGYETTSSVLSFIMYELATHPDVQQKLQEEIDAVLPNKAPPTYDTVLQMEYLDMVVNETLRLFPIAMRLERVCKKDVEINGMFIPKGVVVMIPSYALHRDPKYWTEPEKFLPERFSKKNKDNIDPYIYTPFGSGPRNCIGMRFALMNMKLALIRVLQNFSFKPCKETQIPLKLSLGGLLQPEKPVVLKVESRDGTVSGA
Sequence of Cytochrome P450 3A7 (Homo sapiens) (P24462 whole entry, looked up): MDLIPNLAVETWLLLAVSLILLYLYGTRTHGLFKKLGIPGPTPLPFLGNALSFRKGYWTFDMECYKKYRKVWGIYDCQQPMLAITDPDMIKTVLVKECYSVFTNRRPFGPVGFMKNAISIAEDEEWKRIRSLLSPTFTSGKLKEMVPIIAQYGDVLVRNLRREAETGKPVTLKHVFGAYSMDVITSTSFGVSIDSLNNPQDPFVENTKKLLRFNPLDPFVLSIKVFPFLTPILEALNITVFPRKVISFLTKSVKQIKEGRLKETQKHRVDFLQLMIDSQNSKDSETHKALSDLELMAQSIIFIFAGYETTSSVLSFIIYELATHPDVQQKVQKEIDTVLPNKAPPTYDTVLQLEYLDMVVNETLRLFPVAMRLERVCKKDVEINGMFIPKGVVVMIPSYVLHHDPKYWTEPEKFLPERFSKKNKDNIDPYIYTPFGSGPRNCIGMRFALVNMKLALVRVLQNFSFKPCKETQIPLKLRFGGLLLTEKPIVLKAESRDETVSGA

CCSC(=O)N(CC)C1CCCCC1
not listed: [15] | [16] | [17]
inactive: all other assays above

Cc1cccc([N+](=O)[O-])c1
not listed: [3] | [14] | [16] | [17]
inactive: all other assays above

CCC(C)(CC)c1cc(NC(=O)c2c(OC)cccc2OC)on1
active: [1] 0.541 µM | [2] 83.3 µM | [6] 1.39 µM | [7] 4.89 µM | [9] 63.8 µM | [15] 80.1 µM | [14] 1.79 µM
not listed: [17]
inactive: all other assays above

CC(C)(O)C(=O)Nc1ccc([N+](=O)[O-])c(C(F)(F)F)c1
active: [3] 0.0411 µM | [4] 0.0388 µM | [7] 25 µM | [13] 44.8 µM | HGF (gene 3082) 0.0291 µM
not listed: [2] | [14]
inactive: all other assays above

O=C(N[C@H]1CN2CCC1CC2)c1cc2ccoc2cn1
not listed: [17]
inactive: all other assays above

Oc1ccc(Cl)cc1Cl
not listed: [14] | [17]
inactive: all other assays above

COS(=O)(=O)OC
not listed: [17]
inactive: all other assays above

c1cc2ccc3cccc4ccc(c1)c2c34
not listed: [1] | [6] | [14]
inactive: all other assays above

NS(=O)(=O)C(F)(F)C(F)(F)C(F)(F)C(F)(F)C(F)(F)C(F)(F)C(F)(F)C(F)(F)F
active: [1] 10.7 µM | [2] 28.9 µM | [3] 8.93 µM | [4] 89 µM | [5] 11.4 µM | [6] 7.34 µM | CYP3A5 (gene 1577) 21 µM | [7] 9.04 µM | [16] 8.86 µM | [8] 13 µM | [9] 5.02 µM | [15] 50 µM | [10] 0.993 µM | [12] 11.4 µM | [13] 12.8 µM | HGF (gene 3082) 12.9 µM | [14] 22.3 µM
inactive: [11]

CN(C)c1nc(=O)n(C2CCCCC2)c(=O)n1C
active: [1] 50 µM | [6] 28.6 µM
not listed: [17]
inactive: all other assays above

Oc1c(Cl)c(Cl)c(Cl)c(Cl)c1Cl
inactive: HGF (gene 3082)
active: [1] 4.73 µM | [2] 11.7 µM | [3] 25.5 µM | [4] 8.53 µM | [5] 1.58 µM | [6] 4.85 µM | CYP3A5 (gene 1577) 10.6 µM | [7] 2.35 µM | [16] 3.88 µM | [8] 3.87 µM | [9] 1.97 µM | [15] 12.6 µM | [10] 2.1 µM | [11] 4.88 µM | [12] 5.16 µM | [13] 4.84 µM

Reference: PubChem BioAssay (EPA / NIEHS)
